# Bioassay records (PubChem)
# Rows were chosen to be rich in hits. Some 19% of all compounds tested hit in one or more screens of this group.
# HT1080 IDH1KD tx – qHTS for induction of synthetic lethality in tumor cells producing 2HG: qHTS for the HT-1080-IDH1KD cell line | AID 686971, 2013 | 360,000 tested, 2% active | HT-1080 IDH1 knockdown viability, ATP luminescence, 48 h | Potency, µM (top dose mostly 46.1 µM), inactives show top-dose activity, negative = toxicity, hits mostly cytotoxic;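 also: 0% = DMSO wells and -100% = cell-free medium wells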
#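 CellTiter-Glo luminescence after 48 h compound exposure at 37 degrees C of IDH1-knockdown HT-1080 cells in 5% FBS RPMI. %Activity scaled between DMSO wells and cell-free media wells, with curves fitted and assigned curve classes.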
# TDP1 cell CPT – qHTS for Inhibitors of human tyrosyl-DNA phosphodiesterase 1 (TDP1): qHTS in cells in presence of CPT; chicken DT40 Tdp1-/-;hTDP1 cells + 20 nM CPT, ATP luminescence, 48 h; Potency, µM (series often up to 46.2 µM), for inactives: at the highest dose activity change, negative = growth inhibition, most hits filed as inhibitors; 420,000 tested, 12% active; AID 686979, 2013; also: nearly all actives have a fitted effect of over 55% in size
#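 Cell growth measured by CellTiter-Glo luminescence after a minimum 48 h, 37 C compound exposure with 20 nM CPT in Tdp1-knockout DT40 cells stably expressing hTDP1, seeded 400/well; qHTS titration format.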
# KB-V1 MDR tox – qHTS assay for MDR1-selective chemotherapeutics: Primary screen using the drug-selected MDR subline cells KB-V1. Potency, µM (highest dose often 46.1 µM), hits mostly cytotoxic. 400,000 tested, 3.4% active. KB-V1 MDR cells viability, CellTiter-Glo, 72 h; also: nearly all actives have a fitted effect of over 60% in size
#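 qHTS viability screen in drug-selected KB-V1 MDR cells: 72 h compound treatment at 37 degrees C, ATP luminescence end point.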
# TDP1 cell noCPT – qHTS for Inhibitors of human tyrosyl-DNA phosphodiesterase 1 (TDP1): qHTS in cells in absence of CPT; DT40 Tdp1-/- hTDP1 cells, no CPT, ATP luminescence, 48 h; Potency, µM (doses to about 46.2 µM), for the others: top-dose activity change, negative = growth inhibition, usual class: inhibitors; 420,000 tested, 15% active; AID 686978, 2013; also: nearly all actives have a fitted effect of over 55% in size
#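 No-CPT arm: Tdp1-/-;hTDP1 DT40 cells (400/well) plus compounds, incubated ≥48 hr at 37 °C. Readout CellTiter-Glo luminescence.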
# KB-3-1 tox – qHTS assay for MDR1-selective chemotherapeutics: Primary screen using the parental adenocarcinoma cell KB-3-1. KB-3-1 viability, CellTiter-Glo ATP luminescence, 72 h. Potency, µM (top dose mostly 46.1 µM), usual class: cytotoxic. 400,000 tested, 1.4% active. AID 1347075, 2019; also: nearly all actives have a fitted effect of over 60% in size
#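 Cells are dispensed, compounds pinned in, plates held at 37 °C for 72 h, then CellTiter-Glo is added and luminescence read after 10 minutes. Cell line: parental KB-3-1 in phenol-red-free DMEM, 10% FBS.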
# HT1080-NT tox – qHTS for induction of synthetic lethality in tumor cells producing 2HG: qHTS for the HT-1080-NT fibrosarcoma cell line; HT-1080-NT fibrosarcoma viability, CellTiter-Glo ATP luminescence, 48 h; Potency, µM (titrated, usually from 46.1 µM), inactives show top-dose activity, negative = less viability, actives largely listed as cytotoxic; 360,000 tested, 1.6% active; AID 686970, 2013;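 also: NT is the 2HG producing partner of a matched IDH1 knockdown line; 0% = DMSO-treated cells and -100% = media-only wells without cells; nearly all actives have a fitted effect of over 55% in size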
#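 A 48-hour cytotoxicity screen used HT-1080-NT cells plated 2 hours before compound delivery. ATP-based CellTiter-Glo luminescence measured viability, normalized to DMSO and no-cell controls.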
# * marks the source's active call; other numbers are inactive results; i = inactive; ? = inconclusive; nt = no result given. Calls follow the shape of the dose curve; as a rule, active = well fitted curve in the direction sought with a large enough effect; inconclusive = small, poorly fitted or top-dose-only effect, or another doubt; inactive = no such curve, though single readings can be large; an effect the other way counts as inactive or inconclusive. Unless noted, % is scaled to controls: 0 for no effect and ±100 for the full control effect; potency is read from the fitted curve at half-maximal effect.
SMILES,HT1080 IDH1KD tx,TDP1 cell CPT,KB-V1 MDR tox,TDP1 cell noCPT,KB-3-1 tox,HT1080-NT tox
Cc1ccc(-c2nc3c(C)cc(Br)cn3c2Cc2cccc(F)c2)cc1,10%,?,?,?,?,16%
CC(C)CC(=NNC(=O)c1ccncc1)c1cc(Cl)ccc1O,0.82µM*,3.7µM*,?,2.6µM*,?,?
COc1ccc(-c2cc(C(=O)N(C)CC(=O)Nc3cccc(F)c3)c3ccccc3n2)cc1OC,?,21µM*,i,21µM*,i,?
Cc1ccc(NC(=O)CC(c2ccc(F)cc2)N2Cc3ccccc3C2=O)cc1C (stereo not drawn),nt,-15%,nt,-24%,nt,nt
CSCCNC(=O)c1ccc2nc(C3CCCCC3)oc2c1,9%,-19%,i,-11%,i,15%
Cc1cc(C)cc(-n2ccn(CC(=O)c3ccc(F)cc3)c(=O)c2=O)c1,nt,3%,nt,8%,nt,nt
COCCCNc1nnc(Cc2ccc(Cl)cc2)c(=O)[nH]1,?,0.41µM*,i,0.82µM*,?,0.92µM*
CCOC(=O)c1ccc(N2C(=O)c3n[nH]c(C)c3C2c2ccc(O)cc2)cc1 (stereo not drawn),-12%,-20%,i,?,i,-12%
O=S(=O)(c1ccccc1)c1nc(-c2cccs2)oc1N1CCCCC1,nt,29µM*,?,?,i,nt
Cc1ccc(NC(=O)CN(C)C(=O)c2ccc(OCc3c(C)noc3C)cc2)cc1,11%,-20%,i,-22%,i,9%
COc1ccc(Nc2c3c(nc4ccccc24)CCC3)c(OC)c1,16µM*,15µM*,4.1µM*,16µM*,21µM*,18µM*
c1ccc(CSC2=NNC(c3ccccn3)S2)cc1 (stereo not drawn),?,0.0058µM*,?,0.16µM*,?,?
C[C@@H]1CN([C@@H](C)CO)C(=O)c2cc(NC(=O)CCC(F)(F)F)ccc2O[C@H]1CN(C)S(=O)(=O)c1ccc(Cl)cc1,14%,-22%,i,-23%,i,0%
O=C(NCC1CCCO1)c1ccc(Cl)c(NS(=O)(=O)c2ccc(F)cc2)c1 (stereo not drawn),0%,-20%,?,-14%,i,0%
CCCCC(=O)N(C)c1c(CC)nc2c(OCC(=O)c3ccc(Cl)cc3Cl)cccn12,-12%,23µM*,?,?,i,-18%
Cc1cc(C)c(C)c(S(=O)(=O)N2CCN(c3ncnc4ccccc34)CC2)c1C,23µM*,10µM*,?,8.2µM*,18µM*,?
COc1ccc(OC)c(NC(=O)C2CCCN(S(=O)(=O)c3ccc4[nH]c(=O)ccc4c3)C2)c1 (stereo not drawn),nt,?,nt,23µM*,nt,nt
COCC(=O)N1CCC2(CC1)CCN(C(=O)Nc1cccc(C#N)c1)CC2,nt,-8%,nt,-11%,nt,nt
CCOc1ccc(NC(=O)CSc2nnc3c(n2)[nH]c2ccc(S(=O)(=O)N4CCCCC4)cc23)cc1,?,13µM*,nt,16µM*,nt,?
CC1Cc2cc(/C(O)=C3/C(=O)C(=O)N(CCCn4ccnc4)C3c3ccc(F)cc3)ccc2O1 (stereo not drawn),4%,-10%,i,23%,i,5%
Cc1ccc(S(=O)(=O)Nc2ccccc2N2CCOCC2)cc1,18µM*,21µM*,?,?,13µM*,21µM*
COc1ccc(-c2csc(C(C)(O)c3ccccc3)n2)cc1OC (stereo not drawn),1%,?,23µM*,?,?,-2%
Cc1cc(NC(=O)c2ccc(F)cc2F)n(-c2nc3ccccc3[nH]2)n1,9%,?,i,-16%,i,3%
CCCc1nc(SCc2ccc(OCC)cc2)n[nH]1,0%,-18%,i,?,i,7%
COc1ccc(C=C(C(=O)c2ccccc2)C(=O)c2ccccc2)cc1,?,?,?,?,?,18µM*
SMILES,HT1080 IDH1KD tx,TDP1 cell CPT,KB-V1 MDR tox,TDP1 cell noCPT,KB-3-1 tox,HT1080-NT tox
CCOc1ccc(-n2c(=O)c3c4c(sc3n(Cc3cccc(Cl)c3)c2=O)CCCC4)cc1,nt,-17%,?,-6%,i,nt
CCOC(=O)c1cnc2c(CC)cccc2c1NCCN1CCOCC1,-3%,?,i,23µM*,i,-5%
O=C(Nc1ccccc1C(=O)N1CCCCC1)c1nsc2ccccc12,nt,?,i,?,i,nt
Cc1cc2oc(C(=O)Nc3sc4c(c3C(=O)NCC3CCCO3)CCCC4)cc(=O)c2cc1C (stereo not drawn),nt,-1%,i,-3%,i,nt
CCOC(=O)c1ccccc1NC(=O)c1c2c(nc3ccccc13)C(=O)N(C1CCCCC1)C2,nt,-15%,i,-17%,i,nt
Cc1nccc2[nH]c(=O)c(C(=O)NC3CCCCC3C)cc12 (stereo not drawn),-2%,?,i,16µM*,?,1%
C=CCn1c(=NC(=O)CN2C(=O)CCC2=O)sc2cccc(OC)c21,-2%,?,i,?,i,-1%
Nc1cccc(-c2nc3ccc(C(=O)c4ccccc4)cc3[nH]2)c1,10µM*,0.73µM*,3.7µM*,0.82µM*,6.5µM*,13µM*
CCc1ncc(CN2CCCC(C(=O)Nc3cccc(-c4ccc(F)cc4)c3)C2)cn1 (stereo not drawn),-1%,23µM*,?,16µM*,i,-12%
COc1ccc(C)c2sc(N(CCCN(C)C)C(=O)c3ccc(S(=O)(=O)N4CCc5ccccc5C4)cc3)nc12,?,2.9µM*,10µM*,2.3µM*,?,?
CC(C)CCOc1cccc(OCC(=O)Nc2ccncc2)c1,?,?,2.9µM*,13µM*,?,?
COc1ccccc1C(=O)Nc1nc2cc3c(cc2s1)OCO3,-4%,?,?,-6%,i,-13%
CC[n+]1c(C)n(-c2ccccc2)c2ccc(C(=O)OC)cc21,13%,2%,i,4%,i,16%
Cc1ccc(NC(=O)N2CCN(c3ccccn3)CC2)cc1,16%,-8%,i,0%,i,5%
